Changes are numbered by the printed parent chain. Numbers in names are those of the source.
B1: 97 (nucleosome)
DNA 1: ATCCTGGAGAATCCCGGTGCCGAGGCCGCTCAATTGGTCGTAGACAGCTCTAGCACCGCTTAAACGCACGTACGCGCTGTCCCCCGCGTTTTAACCGCCTCAAGGCCAACTCCCTAGTCTCCAGGCACGTGTCAGATATATACATCCTGTGAT
DNA 2: ATCACAGGATGTATATATCTGACACGTGCCTGGAGACTAGGGAGTTGGCCTTGAGGCGGTTAAAACGCGGGGGACAGCGCGTACGTGCGTTTAAGCGGTGCTAGAGCTGTCTACGACCAATTGAGCGGCCTCGGCACCGGGATTCTCCAGGAT
modifications: reconstituted with mouse histones H2A, H2B, H3.3 and H4
B2: 98 (nucleosome)
DNA 1: B1 DNA 1 with T100A, C101T, A102C, G104A, C106G, A108C
DNA 2: B1 DNA 2 with T46G, G48C, C50T, T52G, G53A, A54T
modifications: reconstituted with mouse histones H2A, H2B, H3.3 and H4
B3: 88 (nucleosome)
DNA 1: ATCCTGGAGAATCCCGGTGCCGAGGCCGCTCAATTGGTCGTAGACAGCTCTAGCACCGCTTAAACGCACGTACGCGCTGTCCCCCGCGTTTCAAGGCCAAAGGGGATTACTCCCTAGTCTCCAGGCACGTGTCAGATATATACATCCTGTGAT
DNA 2: ATCACAGGATGTATATATCTGACACGTGCCTGGAGACTAGGGAGTAATCCCCTTTGGCCTTGAAACGCGGGGGACAGCGCGTACGTGCGTTTAAGCGGTGCTAGAGCTGTCTACGACCAATTGAGCGGCCTCGGCACCGGGATTCTCCAGGAT
modifications: reconstituted with mouse histones H2A, H2B, H3.3 and H4
B4: 90 (nucleosome)
DNA 1: B3 DNA 1 with C92T, A93T, A94C, G95A, G96A, C97G, C98G, A99C, A100C
DNA 2: B3 DNA 2 with T54G, T55G, G56C, G57C, C58T, C59T, T60G, T61A, G62A
modifications: reconstituted with mouse histones H2A, H2B, H3.3 and H4
B5: 92 (nucleosome)
DNA 1: B1 DNA 1 with C95T, G97A, C98A, C99G, T100G, A102C, C106A, C107T, A108T
DNA 2: B1 DNA 2 with T46A, G47A, G48T, T52G, A54C, G55C, G56T, C57T, G59A
modifications: reconstituted with mouse histones H2A, H2B, H3.3 and H4
B6: 5 (nucleosome)
DNA 1: B3 DNA 1 with A8T, G9C, T12G, C13G, G16A, C92T, G95C, G96C, C97G, A99C
DNA 2: B3 DNA 2 with T55G, G57C, C58G, C59G, G62A, C138T, G141C, A142C, C145G, T146A
modifications: reconstituted with mouse histones H2A, H2B, H3.3 and H4
B7: 91 (nucleosome)
DNA 1: B3 DNA 1 with C92T, A94T, G95C, G96A, C97A, C98G, A99G, A100C, A101C, G102A
DNA 2: B3 DNA 2 with C52T, T53G, T54G, T55C, G56C, G57T, C58T, C59G, T60A, G62A
modifications: reconstituted with mouse histones H2A, H2B, H3.3 and H4
B8: 96 (nucleosome)
DNA 1: B1 DNA 1 with C99T, T100C, C101A, A103G, G105C, C107A, A108T
DNA 2: B1 DNA 2 with T46A, G47T, C49G, T51C, G53T, A54G, G55A
modifications: reconstituted with mouse histones H2A, H2B, H3.3 and H4
B9: 93 (nucleosome)
DNA 1: B3 DNA 1 with C92T, G95C, G96T, C98A, A100G, A101G, G102C, G103C, G104A
DNA 2: B3 DNA 2 with C50T, C51G, C52G, T53C, T54C, G56T, C58A, C59G, G62A
modifications: reconstituted with mouse histones H2A, H2B, H3.3 and H4
B10: 94 (nucleosome)
DNA 1: B3 DNA 1 with C92T, G95C, G96C, C97T, A101G, G103C, G104C, G105A
DNA 2: B3 DNA 2 with C49T, C50G, C51G, T53C, G57A, C58G, C59G, G62A
modifications: reconstituted with mouse histones H2A, H2B, H3.3 and H4
B11: 95 (nucleosome)
DNA 1: B3 DNA 1 with C92T, G95C, G96C, C97G, C98T, A99C, G104C, G105C
DNA 2: B3 DNA 2 with C49G, C50G, T55G, G56A, G57C, C58G, C59G, G62A
modifications: reconstituted with mouse histones H2A, H2B, H3.3 and H4
B12: 89 (nucleosome)
DNA 1: B3 DNA 1 with C92T, A93C, G95A, C97G, A99C
DNA 2: B3 DNA 2 with T55G, G57C, C59T, T61G, G62A
modifications: reconstituted with mouse histones H2A, H2B, H3.3 and H4
B13: 11 (nucleosome)
DNA 1: B3 DNA 1 with C14T, G16A, G17A, T18G, G22A, C92T, G95C, G96C, C97G, A99C
DNA 2: B3 DNA 2 with T55G, G57C, C58G, C59G, G62A, C132T, A136C, C137T, C138T, G140A
modifications: reconstituted with mouse histones H2A, H2B, H3.3 and H4
B14: 99 (nucleosome)
DNA 1: ATCCTGGAGAATCCCGGTGCCGAGGCCGCTCAATTGGTCGTAGACAGCTCTAGCACCGCTTAAACGCACGTACGCGCTGTCCCCCGCGTTTTAACCGCCAATCAAGGCCATCCCTAGTCTCCAGGCACGTGTCAGATATATACATCCTGTGAT
DNA 2: ATCACAGGATGTATATATCTGACACGTGCCTGGAGACTAGGGATGGCCTTGATTGGCGGTTAAAACGCGGGGGACAGCGCGTACGTGCGTTTAAGCGGTGCTAGAGCTGTCTACGACCAATTGAGCGGCCTCGGCACCGGGATTCTCCAGGAT
modifications: reconstituted with mouse histones H2A, H2B, H3.3 and H4
B15: 100 (nucleosome)
DNA 1: B14 DNA 1 with T102G, C103T, A104C, G106A, C108G, A110C, T111A
DNA 2: B14 DNA 2 with A43T, T44G, G46C, C48T, T50G, G51A, A52C
modifications: reconstituted with mouse histones H2A, H2B, H3.3 and H4
B16: 101 (nucleosome)
DNA 1: ATCCTGGAGAATCCCGGTGCCGAGGCCGCTCAATTGGTCGTAGACAGCTCTAGCACCGCTTAAACGCACGTACGCGCTGTCCCCCGCGTTTTAACCGCCAAGGTCAAGGCCACCTAGTCTCCAGGCACGTGTCAGATATATACATCCTGTGAT
DNA 2: ATCACAGGATGTATATATCTGACACGTGCCTGGAGACTAGGTGGCCTTGACCTTGGCGGTTAAAACGCGGGGGACAGCGCGTACGTGCGTTTAAGCGGTGCTAGAGCTGTCTACGACCAATTGAGCGGCCTCGGCACCGGGATTCTCCAGGAT
modifications: reconstituted with mouse histones H2A, H2B, H3.3 and H4

Target: NR5A2 wild type;histone octamer (Homo sapiens;, UniProt O00482;C0HKE1;Q6ZWY9;P84244;P62806 1-541;2-130;2-126;2-136;2-103, |)
Assay: SeEN-seq (EMSA of nucleosome library followed by sequencing); 0.8 uM human NR5A2; 20 mM Tris-HCl pH 7.5, 120 mM NaCl, 1 mM MgCl2, 10 uM ZnCl2, 1 mM DTT, 100 ug/ml BSA, room temperature, 30 min; 0.1 uM nucleosome library; high values mean tight binding

First: B1
Second: B2
The binding signal of the first is higher: 0.742 log2 enrichment (bound/unbound, relative to Widom 601) for the first, 0.701 log2 enrichment (bound/unbound, relative to Widom 601) for the second.

First: B3
Second: B4
The binding signal of the first is lower: 0.636 log2 enrichment (bound/unbound, relative to Widom 601) for the first, 0.821 log2 enrichment (bound/unbound, relative to Widom 601) for the second.

B5 and B7 are the same in binding signal: 0.711 log2 enrichment (bound/unbound, relative to Widom 601) for the first, 0.711 log2 enrichment (bound/unbound, relative to Widom 601) for the second.

First: B8
Second: B9
The binding signal of the first is higher: 1.16 log2 enrichment (bound/unbound, relative to Widom 601) for the first, 0.842 log2 enrichment (bound/unbound, relative to Widom 601) for the second.

First: B10
Second: B11
The binding signal of the first is lower: 1.36 log2 enrichment (bound/unbound, relative to Widom 601) for the first, 1.87 log2 enrichment (bound/unbound, relative to Widom 601) for the second.

First: B12
Second: B13
The binding signal of the first is lower: 0.658 log2 enrichment (bound/unbound, relative to Widom 601) for the first, 4.08 log2 enrichment (bound/unbound, relative to Widom 601) for the second.

First: B14
Second: B15
The binding signal of the first is lower: 0.545 log2 enrichment (bound/unbound, relative to Widom 601) for the first, 0.655 log2 enrichment (bound/unbound, relative to Widom 601) for the second.

With B16 the binding signal was 2.38 log2 enrichment (bound/unbound, relative to Widom 601).

Target: mouse Nr5a2 wild type;histone octamer (Mus musculus;, UniProt P45448;C0HKE1;Q6ZWY9;P84244;P62806 1-560;2-130;2-126;2-136;2-103, |)
Assay: SeEN-seq (EMSA of nucleosome library followed by sequencing); 1.2 uM mouse Nr5a2; 20 mM Tris-HCl pH 7.5, 120 mM NaCl, 1 mM MgCl2, 10 uM ZnCl2, 1 mM DTT, 100 ug/ml BSA, room temperature, 30 min; 0.1 uM nucleosome library; high values mean tight binding

Compared with B1, B2 is lower in binding signal: 0.636 log2 enrichment (bound/unbound, relative to Widom 601) for the first, 0.557 log2 enrichment (bound/unbound, relative to Widom 601) for the second.

First: B3
Second: B4
The binding signal of the first is higher: 0.614 log2 enrichment (bound/unbound, relative to Widom 601) for the first, 0.52 log2 enrichment (bound/unbound, relative to Widom 601) for the second.

First: B5
Second: B6
The binding signal of the first is lower: 0.905 log2 enrichment (bound/unbound, relative to Widom 601) for the first, 1.14 log2 enrichment (bound/unbound, relative to Widom 601) for the second.

Compared with B7, B8 is higher in binding signal: 0.746 log2 enrichment (bound/unbound, relative to Widom 601) for the first, 1.04 log2 enrichment (bound/unbound, relative to Widom 601) for the second.

First: B9
Second: B10
The binding signal of the first is lower: 0.875 log2 enrichment (bound/unbound, relative to Widom 601) for the first, 1.22 log2 enrichment (bound/unbound, relative to Widom 601) for the second.

First: B11
Second: B12
The binding signal of the first is higher: 1.29 log2 enrichment (bound/unbound, relative to Widom 601) for the first, 0.574 log2 enrichment (bound/unbound, relative to Widom 601) for the second.

Compared with B13, B14 is lower in binding signal: 4.04 log2 enrichment (bound/unbound, relative to Widom 601) for the first, 0.468 log2 enrichment (bound/unbound, relative to Widom 601) for the second.

First: B15
Second: B16
The binding signal of the first is lower: 0.488 log2 enrichment (bound/unbound, relative to Widom 601) for the first, 1.47 log2 enrichment (bound/unbound, relative to Widom 601) for the second.
